In all, about 39,000 compounds went through this assay and about 3,300 (8.5%) were called active. For the sample, actives were picked, then their nearest neighbours and some compounds at random.
These compounds were tested on HepG2 (assay: cytotoxicity call (relative viability < 0.9)). Conditions: 10 µM.
`C[C@H](CO)N1C[C@H](C)[C@H](CN(C)Cc2ccc(C(=O)O)cc2)OCCCC[C@H](C)Oc2ccc(NC(=O)c3ccccc3)cc2C1=O` was tested, and the cytotoxicity call was “inactive”. With `Cc1ccc2c(N)[nH]nc2n1` the cytotoxicity call was “inactive”. In the case of `COc1cc2c(NC3CCN(C(C)C)CC3)nc(N3CCC(F)(F)CC3)nc2cc1OCCCN1CCCC1`, the cytotoxicity call is reported as “active”. In the case of `O=C(CCCCCNC(=O)OC[C@]12N=C3SCc4ccccc4CN3[C@H](c3ccccc3O1)[C@H]2COC(=O)c1ccccc1)NO`, the cytotoxicity call is reported as “inactive”. With `O=C(O)c1cc(O)c2c(O)c3c(O[C@H]4O[C@H](CO)[C@@H](O)[C@H](O)[C@H]4O)cccc3c(-c3c4cc(C(=O)O)cc(O)c4c(O)c4c(O[C@H]5O[C@H](CO)[C@@H](O)[C@H](O)[C@H]5O)cccc34)c2c1` the cytotoxicity call was “active”. For `C[C@@H]1CCCCO[C@H](CN(C)C(=O)Nc2ccc(C(F)(F)F)cc2)[C@@H](C)CN([C@H](C)CO)C(=O)c2cc(NS(=O)(=O)c3ccc(F)cc3)ccc2O1`, the cytotoxicity call was “inactive”. With `C[C@@H](C(=O)N(C)C[C@H]1OCc2ccccc2-c2c(n(C)c3ccccc23)C(=O)N([C@@H](C)CO)C[C@@H]1C)c1ccccc1` the cytotoxicity call was “inactive”. In the case of `C[C@@H]1CCCCO[C@H](CN(C)Cc2ccc3c(c2)OCO3)[C@@H](C)CN([C@H](C)CO)C(=O)c2cc(NC(=O)Nc3ccccc3)ccc2O1`, the cytotoxicity call is reported as “inactive”. `CCOP(=O)(CC(=O)O[C@H]1[C@@H]2OC(=O)[C@@H](Cc3ccc4ccccc4c3)C/C=C\C[C@H](Cc3ccc4ccccc4c3)C(=O)O[C@H]2[C@@H](OC)O[C@@H]1COC(=O)NCCCCCC(=O)NO)OCC` was tested, and the cytotoxicity call was “inactive”. With `COc1ccc2c3c(n(c2c1)C)[C@@H](CO)N(C[C@]13CCN(CC1)Cc1cccc(c1)F)C(=O)Nc1ccc(cc1)F` the cytotoxicity call was “inactive”. In the case of `CCc1ccc(/C=C2\SC(=O)N(CCCCCCNC(=O)c3ccccc3Nc3ccc([N+](=O)[O-])c4nonc34)C2=O)cc1`, the cytotoxicity call is reported as “active”. `Cc1ccc(S(=O)(=O)N2C[C@@H](O)COC[C@H]3O[C@H](CC(=O)NCCCN(C)C)CC[C@@H]32)cc1` was tested, and the cytotoxicity call was “inactive”. With `C[C@H](CO)N1C[C@H](C)[C@H](CN(C)C(=O)Cc2ccccc2)OCCCC[C@H](C)Oc2ccc(NC(=O)Nc3cccc4ccccc34)cc2C1=O` the cytotoxicity call was “inactive”. With `C[C@@H]1CN([C@H](C)CO)S(=O)(=O)c2ccc(C#Cc3cccc(F)c3)cc2O[C@H]1CN(C)S(=O)(=O)c1cn(C)cn1` the cytotoxicity call was “inactive”. In the case of `CC(C)N1C[C@H](C)[C@@H](CN(C)Cc2ccc(Oc3ccccc3)cc2)Oc2c(NC(=O)C3CCNCC3)cccc2C1=O`, the cytotoxicity call is reported as “active”. `CCCNC(=O)Nc1ccc2c(c1)OC[C@@H](C)N(C(=O)C1CCOCC1)C[C@H](C)[C@@H](OC)CN(C)C2=O` was tested, and the cytotoxicity call was “inactive”. In the case of `C[C@H]1CN([C@@H](C)CO)C(=O)Cc2cc(NS(=O)(=O)c3ccccc3)ccc2O[C@H]1CN(C)Cc1ccc(Cl)c(Cl)c1`, the cytotoxicity call is reported as “inactive”. For `CCO[C@H]1OC(C(=O)N2CCN(Cc3ccc4c(c3)OCO4)CC2)=C[C@@H](C)[C@@H]1CCCOC(=O)NCCCCCC(=O)NO`, the cytotoxicity call was “inactive”. `CC(C)NCCCC[C@H](NC(=O)[C@H]1CCC(=O)N[C@@H](Cc2ccccc2)C(=O)N[C@H](Cc2ccc(O)cc2)C(=O)N[C@@H](CCCCNC(C)C)C(=O)N[C@H](CCCN=C(N)N)C(=O)N[C@@H](Cc2ccc3ccccc3c2)C(=O)NCC(=O)N1)C(N)=O` was tested, and the cytotoxicity call was “inactive”. For `C[C@@H]1CCCCO[C@@H](CN(C)C(=O)c2ccccc2)[C@@H](C)CN([C@@H](C)CO)C(=O)c2cc(NC(=O)NC3CCCCC3)ccc2O1`, the cytotoxicity call was “inactive”. `C[C@@H]1CN([C@@H](C)CO)C(=O)c2cccc(NC(=O)c3ccc(-c4nccs4)cc3)c2O[C@@H]1CN(C)Cc1ccc(Cl)c(Cl)c1` was tested, and the cytotoxicity call was “active”. In the case of `C[C@@H]1CN([C@H](C)CO)C(=O)c2cccc(NC(=O)c3ccc(-c4nccs4)cc3)c2O[C@H]1CN(C)Cc1ccc(C(=O)Nc2ccccc2N)cc1`, the cytotoxicity call is reported as “inactive”. With `C[C@@H]1CN([C@H](C)CO)C(=O)c2cc(NC(=O)Nc3ccccc3)ccc2O[C@@H]1CN(C)CC1CCCCC1` the cytotoxicity call was “inactive”. For `COCC(=O)Nc1ccc2c(c1)C(=O)N(C)[C@@H]1CC[C@H](CC(=O)NCc3ccc(OC)cc3)O[C@H]1CO2`, the cytotoxicity call was “inactive”. With `C[C@H](CO)N1C[C@H](C)[C@H](CN(C)C(=O)C2CCCCC2)OCCCC[C@H](C)Oc2ccc(NC(=O)C3CCCCC3)cc2C1=O` the cytotoxicity call was “inactive”. For `C[C@H]1CCCCO[C@@H](CN(C)C(=O)Nc2ccc(C(F)(F)F)cc2)[C@@H](C)CN([C@@H](C)CO)C(=O)c2cc(NS(=O)(=O)c3cn(C)cn3)ccc2O1`, the cytotoxicity call was “inactive”. `C[C@@H]1CN([C@H](C)CO)C(=O)c2cc(NS(=O)(=O)c3ccc(Cl)cc3)ccc2O[C@@H](C)CCCCO[C@H]1CN(C)Cc1ccc2c(c1)OCO2` was tested, and the cytotoxicity call was “inactive”. For `C[C@@H]1CN([C@H](C)CO)C(=O)Cc2cc(NC(=O)Nc3ccccc3)ccc2O[C@@H]1CN(C)Cc1ccc(Cl)c(Cl)c1`, the cytotoxicity call was “active”. For `COc1ccc([Si](C)(C)[C@H]2[C@H](CC(=O)N3CCC[C@H]3CO)O[C@@]3(C(=O)N(Cc4ccc(N5C(=O)c6cccc7cccc5c67)cc4)c4ccccc43)[C@@H]2C)cc1`, the cytotoxicity call was “inactive”. In the case of `Cc1noc(C)c1S(=O)(=O)Nc1ccc2c(c1)C(=O)N([C@H](C)CO)C[C@H](C)[C@H](CN(C)Cc1ccc(C(F)(F)F)cc1)OCCCC[C@@H](C)O2`, the cytotoxicity call is reported as “inactive”. For `C[C@@H]1CN([C@@H](C)CO)C(=O)c2cc(NC(=O)CCC(F)(F)F)ccc2O[C@@H](C)CCCCO[C@H]1CN(C)C(=O)Nc1cccc2ccccc12`, the cytotoxicity call was “inactive”. `C[C@@H]1CCCCO[C@H](CN(C)CC2CCCCC2)[C@@H](C)CN([C@H](C)CO)C(=O)c2cc(NC(=O)Nc3ccc(C(F)(F)F)cc3)ccc2O1` was tested, and the cytotoxicity call was “active”. With `CCC(C)C1NC(=O)C(CCNCS(=O)(=O)[O-])NC(=O)C(NC(=O)C(CCNCS(=O)(=O)[O-])NC(=O)C(NC(=O)C(CCNCS(=O)(=O)[O-])NC(=O)CCCCC(C)C)C(C)O)CCNC(=O)C(C(C)O)NC(=O)C(CCNCS(=O)(=O)[O-])NC(=O)C(CCNCS(=O)(=O)[O-])NC(=O)C(C(C)CC)NC1=O.[Na+].[Na+].[Na+].[Na+].[Na+]` (stereo not given) the cytotoxicity call was “active”. `C[C@@H]1CCCCO[C@@H](CN(C)C(=O)Nc2cccc3ccccc23)[C@H](C)CN([C@@H](C)CO)C(=O)c2cc(NC(=O)C3CCCCC3)ccc2O1` was tested, and the cytotoxicity call was “inactive”. In the case of `COc1cc(CO)cc(I)c1O[C@H]1C=C(C(=O)NCCO)C[C@@H](NCc2ccc(F)cc2)[C@@H]1O`, the cytotoxicity call is reported as “inactive”. `C[C@H]1CN([C@@H](C)CO)C(=O)Cc2cc(NC(=O)Nc3cccc4ccccc34)ccc2O[C@H]1CN(C)Cc1ccc(C(=O)O)cc1` was tested, and the cytotoxicity call was “inactive”. In the case of `Nc1nc(=O)n([C@@H]2O[C@H](CO)[C@@H](O)[C@@H]2F)cc1I`, the cytotoxicity call is reported as “inactive”. For `C[C@@H]1CCCCO[C@@H](CN(C)Cc2ccc(Cl)c(Cl)c2)[C@H](C)CN([C@H](C)CO)C(=O)c2cc(NC(=O)Cc3ccccc3)ccc2O1`, the cytotoxicity call was “inactive”. For `Cc1ccc(S(=O)(=O)N(C)C[C@H]2Oc3ccc(NC(=O)NC(C)C)cc3CC(=O)N([C@@H](C)CO)C[C@@H]2C)cc1`, the cytotoxicity call was “inactive”. For `CO[C@@H]1CN(C)C(=O)c2cc(NC(=O)C3CCOCC3)ccc2OC[C@@H](C)N(C(=O)C2CCOCC2)C[C@H]1C`, the cytotoxicity call was “inactive”. For `CNC(=O)C[C@@H]1CC[C@H]2[C@@H](COC[C@@H](O)CN2C(=O)c2ccccn2)O1`, the cytotoxicity call was “inactive”. With `C[C@@H]1CCCCO[C@@H](CN(C)Cc2ccncc2)[C@@H](C)CN([C@@H](C)CO)C(=O)c2cc(NC(=O)Nc3ccc(C(F)(F)F)cc3)ccc2O1` the cytotoxicity call was “inactive”. With `C[C@H](CO)N1C[C@H](C)[C@H](CN(C)CC2CC2)Oc2ccc(NS(=O)(=O)c3ccc(F)cc3)cc2C1=O` the cytotoxicity call was “inactive”. `CC(C)n1c(=S)[nH]c2ccccc21` was tested, and the cytotoxicity call was “active”. With `C[C@@H]1CN([C@H](C)CO)C(=O)Cc2cc(NC(=O)Nc3ccc(C(F)(F)F)cc3)ccc2O[C@@H]1CN(C)C(=O)Nc1ccc(F)cc1` the cytotoxicity call was “active”. With `C[C@@H]1CN([C@@H](C)CO)C(=O)Cc2cc(NC(=O)Nc3ccc(C(F)(F)F)cc3)ccc2O[C@H]1CN(C)Cc1ccncc1` the cytotoxicity call was “inactive”. `CC=C1C2C=C(C)CC1(N)c1ccc(=O)[nH]c1C2` (stereo not given) was tested, and the cytotoxicity call was “inactive”. With `C[C@H]1CN([C@@H](C)CO)S(=O)(=O)c2ccc(C#Cc3ccc(F)cc3)cc2O[C@H]1CN(C)C(=O)CN(C)C` the cytotoxicity call was “inactive”. `CC(C)NC(=O)N(C)C[C@H]1Oc2ccc(NC(=O)Cc3ccccc3)cc2CC(=O)N([C@@H](C)CO)C[C@@H]1C` was tested, and the cytotoxicity call was “inactive”. With `C[C@@H]1CCCCO[C@@H](CN(C)C(=O)Nc2ccc(C(F)(F)F)cc2)[C@H](C)CN([C@@H](C)CO)C(=O)c2cc(NC(=O)Nc3ccc(F)cc3)ccc2O1` the cytotoxicity call was “inactive”. For `COc1ccc2cc1/C=C\NC(=O)[C@H](Cc1ccccc1)NC(=O)[C@@H]1[C@H](CCN1C(=O)[C@@H](NC(=O)[C@@H](C)N(C)C)C(C)C)O2`, the cytotoxicity call was “inactive”. `C[C@@H]1CN([C@H](C)CO)C(=O)Cc2cc(NC(=O)Cc3cn(C)c4ccccc34)ccc2O[C@@H]1CN(C)S(=O)(=O)c1cn(C)cn1` was tested, and the cytotoxicity call was “inactive”. In the case of `C[C@H]1CN([C@@H](C)CO)S(=O)(=O)c2ccc(C#Cc3ccc(F)cc3)cc2O[C@H]1CN(C)S(=O)(=O)c1cn(C)cn1`, the cytotoxicity call is reported as “inactive”. `COc1ccc(NC(=O)N2C[C@H](O)COC[C@@H]3O[C@@H](CC(=O)NC4Cc5ccccc5C4)CC[C@H]32)cc1` was tested, and the cytotoxicity call was “inactive”. With `C[C@H]1CN([C@@H](C)CO)C(=O)Cc2cc(NC(=O)Nc3ccccc3)ccc2O[C@@H]1CN(C)Cc1ccc(C(=O)Nc2ccccc2N)cc1` the cytotoxicity call was “inactive”. With `CNC[C@H]1Oc2c(NS(=O)(=O)c3cn(C)cn3)cccc2C(=O)N([C@@H](C)CO)C[C@@H]1C` the cytotoxicity call was “inactive”. For `O=C(C[C@H]1CC[C@@H]2[C@H](COC[C@H](O)CN2S(=O)(=O)c2ccccc2)O1)N1CCc2ccccc2C1`, the cytotoxicity call was “inactive”. With `O=C(C[C@@H]1CC[C@H]2[C@@H](COC[C@H](O)CN2CC2CCOCC2)O1)N1CCOCC1` the cytotoxicity call was “inactive”. With `C[C@H](CO)N1C[C@H](C)[C@H](CN(C)Cc2ccccc2)OCCCC[C@H](C)Oc2ccc(NC(=O)Nc3cccc4ccccc34)cc2C1=O` the cytotoxicity call was “inactive”. For `COC(=O)[C@@H](Cc1ccc(-n2cc(COc3ccccc3/C=C(C)/C=C/C(=O)NO)nn2)cc1)N1CC2=CCCC=C[C@@H]2[C@H]1[C@H](O)Cc1ccccc1`, the cytotoxicity call was “active”. In the case of `Cc1noc(C)c1S(=O)(=O)Nc1ccc2c(c1)C(=O)N([C@H](C)CO)C[C@@H](C)[C@@H](CN(C)C(=O)Nc1cccc3ccccc13)OCCCC[C@@H](C)O2`, the cytotoxicity call is reported as “inactive”.
